Active and inactive are the calls of the source. How the source made its calls: active means hit-call score of the fitted dose curve at least 0.9, where 1 is the maximum; inactive means score below 0.9.
read-out: Cytochrome P450 (CYP1A2), CYP1A2 (gene 1544); assay: LTEA_HepaRG_CYP1A2: Life Technologies and Expression Analysis (LTEA) Assay for Cytochrome P450 (CYP1A2) using HepaRG (AID 2283479); conditions: mRNA level, 48 h; actives raise or lower the signal;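 on AC50: TaqMan qRT-PCR transcript level normalized to ACTB GAPDH and POLR2A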
Experimental: LTEA_HepaRG is a cell based, multiplexed-readout assay that uses HepaRG, a human liver cell line, with measurements taken at 48 hours after chemical dosing on a 96-well plate.LTEA_HepaRG_CYP1A2 is one of 102 assay component(s) measured in the LTEA HepaRG cell culture assay. It is a marker of NR mediated metabolism.Data from the assay component LTEA_HepaRG_CYP1A2 was analyzed into 1 endpoint. This assay endpoint, LTEA_HepaRG_CYP1A2, was analyzed with bidirectional fitting relative to DMSO as the negative control and baseline of activity. Using a type of inducible reporter, measures of mRNA induction for gain or loss-of-signal activity can be used to understand regulation of transcription factor activity. To generalize the intended target to other relatable targets, this assay endpoint is annotated to the cyp intended target family, where the subfamily is xenobiotic metabolism.
A total of 1060 chemcials from the ToxCast library were tested in eight-point concentration-response experiments. Cell culture and cytotoxicity assays were conducted at Thermo Fisher Scientific's Custom Services facility (Madison, WI). A single lot of human HepaRG cells (Thermo Fisher Scientific, Frederick, MD) was used for the cell culture experiments. 96-well format collagen type I coated plates of human HepaRG cells were prepared using established methods. Briefly, cryopreserved HepaRG cells were thawed, plated at a density of approximately 100,000 cells/well in HepaRG Thaw, Plate, and General Purpose media (HPRG770, Thermo Fisher Scientific), and incubated for 48 hours. 0.5% DMSO was selected as vehicle control to balance the requisite need of DMSO in HepaRG cultures to maintain differentiation (for example, baseline metabolism, proportions of hepatocytes vs. cholangiocytes), while enabling further hepatic receptor pathway activation (for example, PXR and CAR) in response to chemical exposure. 48 hours after plating, the culture medium was replaced with HepaRG Serum-Free Incudtion Media. Cells were exposed to each test chemical in duplicate and maintained in CO2 incubators for another 48 hours. Chemical plates were thawed to room temperature and 200x concentrations of treatment groups were prepared. 8-point conentration-reponse curves were made with the highest exposure at 100 uM, followed by half-log dilutions, all in 0.5% DMSO. Each test plate contained variouse controls, induction positive controls (1mM phenobarbital), cytotoxicity positive controls ([…] aflatoxin B1), vehicle controls (0.5% DMSO), and total lysis controls (0.5% DMSO). Cell morphology images were taken using an Essen IncuCyte FLR automated microscope, with six 96-well plates imaged in about 24 minutes. Images were captured and exported and JPEG files. Spent culture media was transfered to black-well plates for the LDH assay, and remaining media was sorted at -80 C for later use. Cells were treated with RLT buffer and frozen until shipped for gene expression analysis. Total RNA was isolated from the cell suspension in 75 uL of Buffer RLT (Qiagen, Germantown, MD 20874) by Quintiles/Expression Analysis (Durham, NC) using a custom isolation procedure. Total RNA from each plate well was transferred to a preamplification plate. Fluidigm's 96.96 Dynamic ArrayTM (Fluidigm, Amsterdam, the Netherlands) technology was used for gene expression analyses by quantitative reverse transcription polymerase chain reaction (qRT-PCR, performed by Quintiles/Expression Analysis, Durham, NC)89. Standard TaqManTM Assays (Applied Biosystems/ThermoFisher Scientific, Foster City, CA) were used to assess the expression of 93 genes selected based on their selectivity and sensitivity to important hepatic receptors known to be modulated by environmental chemicals; importance in human hepatocyte functionality; and hepatotoxicity. […]

Compound | AC50 | outcome
[Cl-].[Cl-].[Hg+2] | 50 µM (active) | –
c1ccc(N=Nc2ccccc2)cc1 | 50 µM (active) | –
CCCCCCCCOC(=O)c1ccc(C(=O)OCCCCCCCC)c(C(=O)OCCCCCCCC)c1 | 50.5 µM (active) | –
O=C(N[C@H](c1ccccc1)[C@@H]1CN2CCC1CC2)c1c(Cl)ccc(C(F)(F)F)c1Cl | 84.6 µM (active) | –
COc1cc(C=O)cc2c1[C@H](COC(N)=O)[C@]1(OC(C)=O)ON2C[C@H]2[C@@H]1N2C(C)=O | – | inactive
CC(C)(C)OOC(C)(C)CCC(C)(C)OOC(C)(C)C | – | inactive
CCCCCCCCn1sccc1=O | – | inactive
Nc1ccc([N+](=O)[O-])cc1 | 39.3 µM (active) | –
CCC[CH2][Sn]([Cl])([CH2]CCC)[CH2]CCC | 1.58 µM (active) | –
COC(=O)Nc1nc2ccccc2[nH]1 | 31.8 µM (active) | –
N#CC(Br)(Br)C(N)=O | – | inactive
CCOc1cccc(C2(N3CCN(c4ccccc4)CC3)CCC(C)CC2)c1 (stereo not given) | 16.6 µM (active) | –
O=P(OCCCl)(OCCCl)OCCCl | – | inactive
Cc1ccc(N)c(N)c1 | 38.3 µM (active) | –
CCCCOC(=O)c1ccccc1C(=O)OCc1ccccc1 | 15.5 µM (active) | –
ClC1=C(Cl)C2(Cl)C3C(Cl)C=CC3C1(Cl)C2(Cl)Cl (stereo not given) | – | inactive
CS(=O)(=O)NC(=O)c1cc(Oc2ccc(C(F)(F)F)cc2Cl)ccc1[N+](=O)[O-] | – | inactive
CNC(=O)Oc1cccc2c1OC(C)(C)C2 | – | inactive
[As]#[In] | – | inactive
Cc1ccc([N+](=O)[O-])cc1 | – | inactive

Compound | AC50 | outcome
CN(C)c1ccc(C(=O)c2ccc(N(C)C)cc2)cc1 | 12.1 µM (active) | –
Clc1ccc(C(c2ccc(Cl)cc2)C(Cl)Cl)cc1 | – | inactive
c1ccc2c(c1)-c1cccc3cccc-2c13 | 50 µM (active) | –
O=Cc1ccco1 | – | inactive
CC(C)N(Cc1ccccc1)C(=O)C(C)(C)C | – | inactive
CO[C@@H]1[C@H](OC(=O)NC(=O)CCl)CC[C@]2(CO2)[C@H]1[C@@]1(C)O[C@@H]1CC=C(C)C | – | inactive
Clc1ccccc1Cl | – | inactive
Clc1ccc(C(c2ccc(Cl)cc2)C(Cl)(Cl)Cl)cc1 | – | inactive
C=CCc1ccc2c(c1)OCO2 | – | inactive
O=[N+]([O-])C(Br)(CO)CO | – | inactive
CCCCC(CC)COC(=O)c1ccc(C(=O)OCC(CC)CCCC)c(C(=O)OCC(CC)CCCC)c1 (stereo not given) | – | inactive
Oc1ccc2ccc3cccc4ccc1c2c34 | 11.5 µM (active) | –
CCCCCCCCCCCCCN1CC(C)OC(C)C1 (stereo not given) | 50 µM (active) | –
Cc1cc(N=Nc2ccccc2C)ccc1N | 31.4 µM (active) | –
OCCCBr | – | inactive
CCCSC(=O)N(CCC)CCC | – | inactive
Cc1cccc(N)c1N | 8.42 µM (active) | –
CCCCCOC(=O)c1ccccc1C(=O)OCCCCC | – | inactive
CCC12COCN1COC2 | – | inactive
Nc1cc(Cl)cc(C(=O)O)c1Cl | 50 µM (active) | –

Source: PubChem BioAssay (EPA / NIEHS)
